Measurements published in PubChem BioAssay (NCI).
Compounds without any hit were thinned out: in the full panel of roughly 79,000, 15% have a hit. Calls of active or inactive are those of the source. Rule as the data show it: active = growth inhibition above about 70%; inactive = the rest.

What was measured:
[1] = NCI Yeast Anticancer Drug Screen. Data for the rad50 strain (AID 155);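 also: 0% = growth of vehicle-only cultures of the same strain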; settings: S. cerevisiae rad50 strain growth inhibition, hits give high values; at 50.0 µM unless noted
How it was run: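 Inhibition values express reduced yeast growth in compound-treated cultures relative to vehicle-treated controls.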

[2] = NCI Yeast Anticancer Drug Screen. Data for the mec2-1 strain (AID 157); settings: S. cerevisiae mec2-1 strain, hits give high values; at 50.0 µM unless noted
How it was run: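 Mutant yeast (mec2-1) grown with compound; growth inhibition relative to vehicle control reported.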

[3] = NCI Yeast Anticancer Drug Screen. Data for the sgs1 mgt1 strain (AID 161);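 also: 0% = growth of cultures given vehicle only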; settings: S. cerevisiae sgs1 mgt1 strain, hits give high values; at 50.0 µM unless noted
How it was run: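 This yeast growth screen uses a strain with defined DNA-repair lesions; compound-treated growth is compared with vehicle-treated growth.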

[4] = NCI Yeast Anticancer Drug Screen. Data for the cln2 rad14 strain (AID 165);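 also: 0% = growth equal to vehicle treated cultures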; settings: S. cerevisiae cln2 rad14 strain, hits give high values; at 50.0 µM unless noted
How it was run: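 Readout is yeast growth inhibition versus vehicle-treated controls, using a strain with cln2 and rad14 alterations exposed to compound.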

[5] = NCI Yeast Anticancer Drug Screen. Data for the bub3 strain (AID 167); settings: S. cerevisiae bub3 mutant strain, hits give high values; at 50.0 µM unless noted
How it was run: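 Steps: expose the mutant yeast strain to compound; grow alongside vehicle-treated cultures; measure growth; express inhibition against the vehicle cultures.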

[6] = NCI Yeast Anticancer Drug Screen. Data for the mlh1 rad18 strain (AID 175); settings: S. cerevisiae mlh1 rad18 strain growth inhibition, hits give high values; at 50.0 µM unless noted
How it was run: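 Genetically defined yeast (DNA repair-deficient) exposed to compounds; growth inhibition determined relative to vehicle.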

Measured: growth inhibition

O=C(O)CC(O)(CC(=O)O)C(=O)O
inactive: [1] 25% | [2] 17.9% | [3] -19.6% | [4] 3.65% | [5] -0.25% | [6] 9.25%

COc1cc(N(Cc2ccc3nc(OC)c(OC)nc3c2)Cc2ccc3nc(OC)c(OC)nc3c2)cc(OC)c1OC
inactive: [1] -29.8% | [2] -23.6% | [3] -19.4% | [4] -6.4% | [5] -20.4% | [6] -14.6%

CCN(CC)c1nc(Cl)nc(Nc2ccc3cc(-c4ccccc4)c(=O)oc3c2)n1
inactive: [1] -9.15% | [2] -24.9% | [3] -8.1% | [4] 8.05% | [5] -12.7% | [6] -7.25%

CC(C)=NNC(=O)c1ccc(N)cc1
inactive: [1] 36.1% | [2] 15% | [3] 14.4% | [4] 15.8% | [5] 22.1% | [6] 15.3%

O=C(O)CC(CS(=O)O)C(=O)O (stereo not drawn)
inactive: [1] -9.65% | [2] -11.2% | [3] -13.4% | [4] 1.05% | [5] 1.15% | [6] -3.7%

CS(C)=C(C(=O)c1ccccc1)/C(=C/C(=O)c1ccccc1)c1ccccc1
active: [6] 79%
inactive: [1] 21.5% | [2] 26.2% | [3] 65% | [4] 36% | [5] 43.6%

Clc1ccc(C(=Nc2ccccc2)C(Nc2ccccc2)c2ccc(Cl)cc2)cc1 (stereo not drawn)
inactive: [1] 4.75% | [2] -5.15% | [3] 17.8% | [4] 8.75% | [5] 3.8% | [6] 19.4%

S=C(c1ccco1)N1CCOCC1
inactive: [1] 14.8% | [2] 12% | [3] 25.1% | [4] 12.7% | [5] 16.2% | [6] 10.8%

COc1ccc2c(O)c(Oc3ccccc3)c(=O)oc2c1
inactive: [1] 0.5% | [2] 5% | [3] 4.25% | [4] 30.9% | [5] 15.3% | [6] 13.1%

N=C(N)c1ccc(NC(=S)Nc2ccc(C(=N)N)cc2)cc1
inactive: [1] 43.1% | [2] 21.3% | [3] 32.1% | [4] 7.35% | [5] 16.4% | [6] 31.8%

CC(C)C1N(N2C(=O)CS(=O)(=O)C2C(C)C)C(=O)CS1(=O)=O (stereo not drawn)
inactive: [1] 3.45% | [2] -15.1% | [3] -6.8% | [4] 6.75% | [5] -9.15% | [6] 24.3%

CC(C)NC(=O)OCc1c(COC(=O)NC(C)C)c(-c2ccc(F)cc2F)n2c1CCC2
inactive: [1] 12% | [2] 4% | [3] 10% | [4] 8.6% | [5] -13.6% | [6] -12.7%

CCCCCCCCN(CCCCCCCC)CC(O)c1cc(Cl)c(Cl)c(Cl)c1 (stereo not drawn)
inactive: [1] 24.1% | [2] 12.3% | [3] 47.4% | [4] 53.9% | [5] 18.6% | [6] 33%

Clc1ccc2[nH]ncc2c1
inactive: [1] 8.9% | [2] -36.1% | [3] -5.9% | [4] -7.95% | [5] 7.55% | [6] 18.1%

NC(N)=N/N=C(/c1ccccc1)c1ccc(O)cc1O
inactive: [1] 20.2% | [2] -15.7% | [3] -8.5% | [4] 9.7% | [5] -48.6% | [6] 14.5%

Clc1cccc(C2ON=C(c3ccccc3)N2C23CC4CC(CC(C4)C2)C3)c1Cl (stereo not drawn)
inactive: [1] 10.3% | [2] -6.55% | [3] 7.95% | [4] -13.5% | [5] -4% | [6] -3.95%

ClC(=Nc1cccc2ccccc12)N(c1ccccc1)c1ccccc1
inactive: [1] -8.45% | [2] 7.45% | [3] -9.3% | [4] 3.8% | [5] 7.15% | [6] -4.05%

COc1cc(OC)c(-c2nc3ccccc3c(=O)o2)cc1OC
inactive: [1] 4.9% | [2] 1% | [3] -3.65% | [4] 0.9% | [5] -0.75% | [6] 7.75%

O=c1[nH][nH]c2ccccc12
inactive: [1] 23.1% | [2] -11.3% | [3] 13.1% | [4] 13.9% | [5] 8.9% | [6] 12.2%

O=[N+]([O-])c1cccc(Br)c1
inactive: [1] 25.9% | [2] 22.8% | [3] -10.7% | [4] -52.6% | [5] 3.45% | [6] 5.75%

N#Cc1sc2c(c1OC(=O)c1cccs1)c(=O)n(-c1ccccc1)c(=S)n2-c1ccccc1
inactive: [1] 3.1% | [2] 10.4% | [3] 17.2% | [4] -5.55% | [5] 25.8% | [6] 15.2%

C1=NC(c2ccccc2)=CN(C2CCCCCCCCCCC2)C1(c1ccccc1)C1CCCCCCCCCCC1 (stereo not drawn)
inactive: [1] -18.2% | [2] -8.55% | [3] -12% | [4] -19.4% | [5] 12.3% | [6] 13.2%

O=Cc1ccc(OC(=O)Nc2ccc([N+](=O)[O-])cc2)cc1
inactive: [1] 2.65% | [2] 45% | [3] 33.4% | [4] -2.7% | [5] 46.6% | [6] 47.4%

COc1cc(OC)cc(C(=O)CC(=O)c2cc(OC)cc(OC)c2)c1
inactive: [1] -49.6% | [2] -38.3% | [3] -69% | [4] -7.9% | [5] -33.4% | [6] -26.1%

CNC(=O)c1n[nH]nc1Sc1c([N+](=O)[O-])ncn1C
inactive: [1] -39% | [2] -43% | [3] -34.1% | [4] -34.2% | [5] -20.6% | [6] -29.4%

Cc1cc(Nc2nnc(-c3cccnc3Oc3ccccc3)s2)ccc1Br
inactive: [1] 1.25% | [2] -6.85% | [3] -11.6% | [4] 16.7% | [5] 0.5% | [6] -5.35%

O=c1c2c3c(sc2nc2n1N=C(c1ccc(Cl)cc1)CS2)CCCC3
inactive: [1] -23.6% | [2] 6.05% | [3] -37.9% | [4] 1.8% | [5] -12.1% | [6] -16.6%

CN1CCN(C(=S)N(C)C(=O)c2ccco2)CC1
inactive: [1] -37.8% | [2] -36.9% | [3] -48.9% | [4] -8.85% | [5] -44.4% | [6] -40.1%

O=C(c1ccccc1)C(F)S(=O)(=O)O (stereo not drawn)
inactive: [1] -5.7% | [2] -7.75% | [3] -9.05% | [4] -25.8% | [5] 6.2% | [6] 16.9%

CC(=O)COC(=O)c1ccccc1
inactive: [1] 32.1% | [2] 3.5% | [3] 28.7% | [4] 0% | [5] 10.2% | [6] 26.2%

O=C(c1ccccc1)c1ccc2c(Cl)ccc3c2c1CC3
inactive: [1] -2.8% | [2] -21.3% | [3] -9.75% | [4] 12.8% | [5] 7.6% | [6] -8.45%

c1ccc2c(c1)Cc1cc3ccccc3cc1C2
inactive: [1] -32.2% | [2] -44.9% | [3] -29.5% | [4] 0.75% | [5] -33.2% | [6] -27.8%

COC1OC2COC(C)(C)OC2C2OC(C)(C)OC12 (stereo not drawn)
inactive: [1] 1.15% | [2] 5.35% | [3] 6.45% | [4] -6.25% | [5] -18.4% | [6] 16.3%

O=C(O)Nc1ccc(I)cc1
inactive: [1] -9.2% | [2] -10.2% | [3] 1.15% | [4] -25.9% | [5] -4.1% | [6] -12.4%

CN(Cc1ccccc1Cl)C(=S)NC1CCCCC1
active: [2] 88.8% | [3] 86% | [5] 81.3% | [6] 85.5%
inactive: [1] 62% | [4] 34.8%

CC(=O)OC1CCC2(C)C3CCC4(C)C(C(C)CCCC(C)C)CCC4C3C3CC32C1 (stereo not drawn)
inactive: [1] 30.6% | [2] -21.8% | [3] 29.1% | [4] 3.95% | [5] -3.05% | [6] 0.1%

CC(C)COC(=O)C(CC(C)C)NC(=O)C(C)O (stereo not drawn)
inactive: [1] 5.95% | [2] -17.4% | [3] -13.3% | [4] 10.8% | [5] -14.7% | [6] 6.6%

CN(C)C(n1cc2c(c1)-c1ccc(Cl)cc1C(c1ccccc1F)=NC2)n1cc2c(c1)-c1ccc(Cl)cc1C(c1ccccc1F)=NC2
inactive: [1] 11.8% | [2] -8.8% | [3] 1% | [4] 7.8% | [5] -7.55% | [6] -22.9%
